Source: PubChem BioAssay
Calls of active or inactive are those of the source.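 How the source made its calls, unless noted: active means efflux inhibition above 0.42, the validation set average plus 4 SD; inconclusive means no clear call, values can overlap the other calls; inactive means the rest.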

Experiments:
[1] = reduced mouse 2C T cell binding to pMHC/ICAM-1 vesicles – MLPCN validation set, flow cytometry, LFA-1/ICAM-1 modulator project, pilot screen (AID 2523;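 active means response below a set limit, under 55% cells CD8-positive and vesicle-bound, and CD8 cells' 90th-percentile brightness under 279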;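 on vesicle binding response: mean PE anti-B7-1 fluorescence of CD8+ cells relative to row control; 100% = QL9-loaded vesicles with DMSO vehicle in the same plate row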); settings: 2C mouse CD8+ T cells, at 7 µM, stronger effect = lower value; double positive events: measured here: CD8+/vesicle+ event percentage
[2] = biological target: Integrin beta-1 (Homo sapiens) + Integrin alpha-4 (Homo sapiens) (UniProt P13612+P05556); assay: alpha4beta1 integrin LIBS antibody binding reduction – U937 cells, HUTS-21 mAb, flow cytometry, validation set, VLA-4 allosteric modulator project, pilot screen (AID 2674;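 active means inhibition above 50%, about 3 SD of the validation set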;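 further: antibody binding induced by the VLA-4 ligand LDV present at three times its Kd; 0% = LDV ligand with antibody and no compound and 100% = antibody without LDV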); settings: HUTS-21 LIBS mAb binding, at 6.7 µM, stronger effect = higher value, binding induced by LDV ligand
[3] = calorie-restriction mimetic ROS inhibitors, yeast – validation compound set, pilot screen (AID 2706;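 active means superoxide response below 65% of plate, a cut near 3 SD across the whole screen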;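 further: yeast exposed to compound for one week at 30 degrees C before staining; 100% = mean of all compound wells on the same plate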); settings: S. cerevisiae aging, superoxide DHE fluorescence; at 10 µM, stronger effect = lower value
[4] = biological target: Beta-adrenergic receptor kinase 1 (Homo sapiens) (UniProt P25098); assay: GRK2 binders displacing RNA aptamer, biochemical, validation, human GRK2, bead flow cytometry (AID 488806;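 active means aptamer binding inhibition above 30%, about 3 SD of noise from non-fluorescent compounds; inactive means inhibition at or below 30%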); settings: bead-bound GRK2, FAM-aptamer displacement, at 10 µM, stronger effect = higher value
[5] = biological target: Beta-2 adrenergic receptor (Homo sapiens) (UniProt P07550); assay: agonist-induced loss of surface beta2AR – cell-based, FAP fluorogen, flow cytometry, validation set, pilot screen (AID 504459;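 active means percent response above 42, roughly 3 SD of non-fluorescent test compounds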;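 further: agonist-driven loss of surface beta2AR via internalization measured by FAP dye flow cytometry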); settings: Am2.2-beta2AR cells, at 10 µM, stronger effect = higher value
[6] = biological target: AP-2 complex subunit beta (Homo sapiens) (UniProt P63010); assay: beta-arrestin/AP2 interaction blockers – biochemical, validation set, GST-AP2 beads, flow cytometry, pilot screen (AID 504541;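 active means inhibition above 54%, about 3 SD of non-fluorescent compounds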;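 further: AP2 carries R879A mutation and is captured from E. coli lysate; bead-bound FITC arrestin peptide fluorescence measuring arrestin peptide binding to AP2; 0% = DMSO wells and 100% = excess unlabeled arrestin peptide control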); settings: FITC arrestin peptide, at 10 µM, stronger effect = higher value, AP2 beta2 appendage fragment, R879A mutant
[7] = cytosolic pH regulators acting via V-ATPase – S. cerevisiae, pHLuorin, HTS validation (AID 504600; in the data active means response above about 15%;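 further: plate controls were DMSO for no effect and reference compound for full effect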); settings: V-ATPase proton transport, at 10 µM, stronger effect = higher value
[8] = tested on: anti-desmoglein-3 scFv antibody binding to human DSG3; assay: blockers of pathogenic pemphigus antibody–desmoglein-3 binding – biochemical, validation compound set, bead-based, flow cytometry, pilot screen (AID 588368;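 active means binding below the plate cutoff, the plate median minus 3 SD, with a reading above zero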;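 further: signal is the median channel fluorescence of bead-bound GFP antibody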); settings: Protein G beads, DSG3-Fc, scFv-GFP binding, at 10 µM, stronger effect = lower value
[9] = Nile Red efflux blockade in pump-expressing yeast – validation compound set, multiplex, phenotypic, pilot screen (AID 588506);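 further: Nile Red retained in cells so higher fluorescence means more efflux inhibition; 0 = negative control wells and 1 = enniatin B 25 µM full block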; settings: S. cerevisiae pump-expressing triplex, Nile Red efflux flow cytometry; at 10 µM; stronger effect = higher value; the pumps come from Candida albicans
[10] = biological target: ATP-binding cassette sub-family B member 6 (Homo sapiens) (UniProt Q9NP58); assay: blockers of ABCB6-driven porphyrin uptake – K562-ABCB6 cells, flow cytometry, validation set, pilot screen (AID 588550;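 active means inhibition above the screen-wide mean plus 3 SD, about 51%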;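 further: 0% = DMSO wells and 100% = benzethonium chloride 70 µM positive control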); settings: K562-ABCB6 porphyrin accumulation, 1 h, at 10 µM, stronger effect = higher value
[11] = AML differentiation inducers, ER-HoxA9 marrow cells – cell-based, GFP/MAC1 double positive, flow cytometry, validation set, primary screen (AID 588685;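 active means differentiation response of at least 50%, scaled between solvent and reference control, from cells with both markers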;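 further: compound exposure lasts four days before antibody staining and flow analysis; 0% = DMSO wells and 100% = 5 µM fulvestrant positive control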); settings: stronger effect = higher value, normalized: vehicle 0, fulvestrant 100

Sequence of AP-2 complex subunit beta (Homo sapiens) (P63010 whole entry, looked up, the tested form may be a part, one chain of several): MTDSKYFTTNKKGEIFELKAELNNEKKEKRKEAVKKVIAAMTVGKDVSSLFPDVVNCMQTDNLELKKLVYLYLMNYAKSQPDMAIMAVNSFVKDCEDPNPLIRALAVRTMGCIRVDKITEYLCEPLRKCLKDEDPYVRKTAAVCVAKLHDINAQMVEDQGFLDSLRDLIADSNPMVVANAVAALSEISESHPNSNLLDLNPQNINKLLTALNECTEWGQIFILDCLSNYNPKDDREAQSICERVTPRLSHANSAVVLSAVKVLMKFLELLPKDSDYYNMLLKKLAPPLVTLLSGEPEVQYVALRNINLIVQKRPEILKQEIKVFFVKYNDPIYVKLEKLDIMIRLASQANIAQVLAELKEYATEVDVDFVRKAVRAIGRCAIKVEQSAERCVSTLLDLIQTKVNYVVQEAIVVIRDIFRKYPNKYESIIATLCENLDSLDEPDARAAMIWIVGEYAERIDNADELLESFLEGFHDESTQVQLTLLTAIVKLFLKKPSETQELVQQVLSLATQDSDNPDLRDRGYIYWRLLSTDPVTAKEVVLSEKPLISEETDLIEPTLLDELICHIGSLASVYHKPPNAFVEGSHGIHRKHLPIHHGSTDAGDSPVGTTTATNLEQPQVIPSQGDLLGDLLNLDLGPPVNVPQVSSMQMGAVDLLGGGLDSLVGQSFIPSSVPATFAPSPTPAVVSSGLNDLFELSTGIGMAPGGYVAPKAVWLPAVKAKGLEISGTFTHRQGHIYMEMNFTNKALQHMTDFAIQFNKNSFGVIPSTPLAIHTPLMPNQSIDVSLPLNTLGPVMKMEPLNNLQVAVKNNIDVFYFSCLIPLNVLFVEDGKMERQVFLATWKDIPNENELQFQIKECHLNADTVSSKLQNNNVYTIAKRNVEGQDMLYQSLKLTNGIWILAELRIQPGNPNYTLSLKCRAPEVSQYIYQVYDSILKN
Sequence of Beta-adrenergic receptor kinase 1 (Homo sapiens) (P25098 whole entry, looked up): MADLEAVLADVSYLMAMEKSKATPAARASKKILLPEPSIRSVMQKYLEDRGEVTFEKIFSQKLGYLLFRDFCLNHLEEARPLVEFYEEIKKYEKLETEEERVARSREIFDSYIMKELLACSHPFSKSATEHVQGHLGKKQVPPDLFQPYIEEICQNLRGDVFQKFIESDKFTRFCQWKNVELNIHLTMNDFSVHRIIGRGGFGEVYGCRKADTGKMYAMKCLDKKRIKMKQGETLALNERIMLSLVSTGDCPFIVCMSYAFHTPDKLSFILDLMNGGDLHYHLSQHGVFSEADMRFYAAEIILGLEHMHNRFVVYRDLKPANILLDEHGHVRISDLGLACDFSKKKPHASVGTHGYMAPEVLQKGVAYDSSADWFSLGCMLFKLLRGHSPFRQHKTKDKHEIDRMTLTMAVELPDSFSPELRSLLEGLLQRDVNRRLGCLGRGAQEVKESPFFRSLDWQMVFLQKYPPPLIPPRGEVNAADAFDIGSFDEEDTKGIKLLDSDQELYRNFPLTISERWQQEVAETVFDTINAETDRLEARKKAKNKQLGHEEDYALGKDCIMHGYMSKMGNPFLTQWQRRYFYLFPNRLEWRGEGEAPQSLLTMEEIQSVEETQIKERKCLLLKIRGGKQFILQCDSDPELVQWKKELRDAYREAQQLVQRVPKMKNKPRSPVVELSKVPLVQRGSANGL
Sequence of Integrin beta-1 (Homo sapiens) + Integrin alpha-4 (Homo sapiens) (P05556 whole entry, looked up): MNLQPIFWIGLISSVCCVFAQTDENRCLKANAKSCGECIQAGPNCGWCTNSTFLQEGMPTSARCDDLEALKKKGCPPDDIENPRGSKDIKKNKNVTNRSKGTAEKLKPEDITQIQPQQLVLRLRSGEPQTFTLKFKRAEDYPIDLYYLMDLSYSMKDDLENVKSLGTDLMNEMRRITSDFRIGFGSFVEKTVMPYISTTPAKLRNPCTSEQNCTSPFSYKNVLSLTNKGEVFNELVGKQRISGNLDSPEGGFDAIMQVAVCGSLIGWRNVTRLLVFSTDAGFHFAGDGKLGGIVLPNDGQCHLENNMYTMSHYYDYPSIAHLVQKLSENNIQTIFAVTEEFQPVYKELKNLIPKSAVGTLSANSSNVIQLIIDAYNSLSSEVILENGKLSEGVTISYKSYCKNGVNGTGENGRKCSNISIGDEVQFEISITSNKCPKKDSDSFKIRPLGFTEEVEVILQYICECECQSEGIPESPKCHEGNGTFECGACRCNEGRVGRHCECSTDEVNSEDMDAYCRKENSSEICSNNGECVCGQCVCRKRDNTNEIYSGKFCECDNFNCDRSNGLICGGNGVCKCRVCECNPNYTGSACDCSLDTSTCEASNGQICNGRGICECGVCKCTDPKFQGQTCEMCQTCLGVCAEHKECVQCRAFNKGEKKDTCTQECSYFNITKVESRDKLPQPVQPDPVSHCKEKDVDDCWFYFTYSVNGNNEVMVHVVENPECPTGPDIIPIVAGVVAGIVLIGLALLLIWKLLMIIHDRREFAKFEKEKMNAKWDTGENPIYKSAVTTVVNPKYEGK
Sequence of Integrin beta-1 (Homo sapiens) + Integrin alpha-4 (Homo sapiens) (P13612 whole entry, looked up): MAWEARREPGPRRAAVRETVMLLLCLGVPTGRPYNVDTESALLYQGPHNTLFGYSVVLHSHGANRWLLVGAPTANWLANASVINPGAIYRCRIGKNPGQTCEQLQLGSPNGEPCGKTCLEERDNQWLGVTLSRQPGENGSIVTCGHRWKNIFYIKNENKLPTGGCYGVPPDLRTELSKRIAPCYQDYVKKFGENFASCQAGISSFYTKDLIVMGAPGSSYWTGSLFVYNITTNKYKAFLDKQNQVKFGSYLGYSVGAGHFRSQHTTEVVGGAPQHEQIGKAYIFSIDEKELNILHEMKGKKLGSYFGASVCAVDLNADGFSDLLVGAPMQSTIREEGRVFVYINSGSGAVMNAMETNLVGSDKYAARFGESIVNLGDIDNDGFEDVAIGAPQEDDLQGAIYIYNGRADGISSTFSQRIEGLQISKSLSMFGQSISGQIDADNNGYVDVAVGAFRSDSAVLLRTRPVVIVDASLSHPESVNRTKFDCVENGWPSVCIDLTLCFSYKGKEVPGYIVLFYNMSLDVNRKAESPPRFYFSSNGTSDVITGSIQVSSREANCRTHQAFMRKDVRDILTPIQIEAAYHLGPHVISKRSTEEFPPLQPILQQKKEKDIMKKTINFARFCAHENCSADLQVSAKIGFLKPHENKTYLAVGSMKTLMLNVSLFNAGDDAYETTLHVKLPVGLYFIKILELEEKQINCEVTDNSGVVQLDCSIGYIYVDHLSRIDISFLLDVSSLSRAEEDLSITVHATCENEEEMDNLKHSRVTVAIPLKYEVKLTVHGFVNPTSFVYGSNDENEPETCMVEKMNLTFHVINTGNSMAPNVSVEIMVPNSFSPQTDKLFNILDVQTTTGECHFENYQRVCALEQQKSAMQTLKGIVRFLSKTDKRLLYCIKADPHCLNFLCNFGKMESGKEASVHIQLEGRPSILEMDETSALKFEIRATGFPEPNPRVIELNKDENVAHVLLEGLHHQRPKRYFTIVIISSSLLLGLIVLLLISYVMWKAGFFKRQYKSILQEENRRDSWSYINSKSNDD
Sequence of ATP-binding cassette sub-family B member 6 (Homo sapiens) (Q9NP58 whole entry, looked up): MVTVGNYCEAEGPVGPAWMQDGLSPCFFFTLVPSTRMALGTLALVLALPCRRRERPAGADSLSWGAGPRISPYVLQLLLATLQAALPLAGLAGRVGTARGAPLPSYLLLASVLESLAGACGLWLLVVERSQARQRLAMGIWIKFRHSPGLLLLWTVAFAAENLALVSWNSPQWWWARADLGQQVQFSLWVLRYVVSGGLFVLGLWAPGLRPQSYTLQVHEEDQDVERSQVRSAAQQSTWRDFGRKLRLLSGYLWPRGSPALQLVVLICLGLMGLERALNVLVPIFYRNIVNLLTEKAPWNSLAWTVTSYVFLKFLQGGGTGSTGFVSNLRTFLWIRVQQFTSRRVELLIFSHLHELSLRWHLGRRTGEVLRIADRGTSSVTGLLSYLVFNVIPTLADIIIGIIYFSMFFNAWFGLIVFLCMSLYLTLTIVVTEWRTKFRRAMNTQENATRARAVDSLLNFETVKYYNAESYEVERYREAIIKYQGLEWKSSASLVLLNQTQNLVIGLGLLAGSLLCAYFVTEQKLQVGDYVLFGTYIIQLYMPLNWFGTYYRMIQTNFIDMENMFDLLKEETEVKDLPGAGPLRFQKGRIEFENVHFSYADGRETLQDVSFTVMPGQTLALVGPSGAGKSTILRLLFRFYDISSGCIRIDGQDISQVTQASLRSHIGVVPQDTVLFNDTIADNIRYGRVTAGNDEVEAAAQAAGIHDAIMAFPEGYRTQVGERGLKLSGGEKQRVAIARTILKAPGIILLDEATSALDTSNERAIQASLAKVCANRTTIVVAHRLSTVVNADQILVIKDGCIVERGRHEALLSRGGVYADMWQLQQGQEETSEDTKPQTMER
Sequence of Beta-2 adrenergic receptor (Homo sapiens) (P07550 whole entry, looked up): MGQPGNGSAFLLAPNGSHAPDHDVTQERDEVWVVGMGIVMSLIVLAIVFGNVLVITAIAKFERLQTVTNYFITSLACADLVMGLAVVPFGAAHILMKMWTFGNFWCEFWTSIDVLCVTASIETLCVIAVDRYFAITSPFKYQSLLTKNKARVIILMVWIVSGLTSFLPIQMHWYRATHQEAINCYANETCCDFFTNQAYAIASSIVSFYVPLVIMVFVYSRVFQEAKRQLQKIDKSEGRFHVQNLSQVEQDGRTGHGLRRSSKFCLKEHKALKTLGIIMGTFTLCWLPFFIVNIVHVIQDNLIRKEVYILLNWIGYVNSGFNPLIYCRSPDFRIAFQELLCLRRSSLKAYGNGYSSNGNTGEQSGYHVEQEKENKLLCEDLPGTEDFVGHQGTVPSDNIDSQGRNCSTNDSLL

## CCOC(=O)c1cnc2ccc(C(=O)OC)cc2c1Nc1ccc2c(c1)OCCO2
[1]
  double positive events: 63.9%
  vesicle binding response: 266% (inactive)
[2]
  inhibition: 0.59% (inactive)
[3]
  superoxide response (% of plate): 99.1% (inactive)
[4]
  aptamer binding inhibition: 6% (inactive)
[5]
  response: -25.7% (inactive)
[6]
  inhibition: -8.06% (inactive)
[7]
  response: -27.9% (inactive)
[8]
  binding (% of control): 97.4% (inactive)
[9]
  efflux inhibition (fraction of control): 0.08 (inactive)
[10]
  inhibition: -2% (inactive)
[11]
  differentiation response: -0.06% (inactive)

## C#CCN(C)CCCOc1ccc(Cl)cc1Cl
[1]
  double positive events: 56.3%
  vesicle binding response: 64.3% (inactive)
[2]
  inhibition: -7.12% (inactive)
[3]
  superoxide response (% of plate): 96.4% (inactive)
[4]
  aptamer binding inhibition: 0% (inactive)
[5]
  response: -6.11% (inactive)
[6]
  inhibition: -2.33% (inactive)
[7]
  response: 1.85% (inactive)
[8]
  binding (% of control): 96.3% (inactive)
[9]
  efflux inhibition (fraction of control): 0.3 (inactive)
[10]
  inhibition: 12% (inactive)
[11]
  differentiation response: -1.64% (inactive)

## CCn1c2ccccc2c2cc(CC(N)=O)ccc21
[1]
  double positive events: 60.8%
  vesicle binding response: 153% (inactive)
[2]
  inhibition: 20.2% (inactive)
[3]
  superoxide response (% of plate): 92.7% (inactive)
[4]
  aptamer binding inhibition: -1% (inactive)
[5]
  response: -19.5% (inactive)
[6]
  inhibition: 1.51% (inactive)
[7]
  response: -10.1% (inactive)
[8]
  binding (% of control): 103% (inactive)
[9]
  efflux inhibition (fraction of control): 0.04 (inactive)
[10]
  inhibition: 5% (inactive)
[11]
  differentiation response: -0.06% (inactive)

## CCOc1ccc(CC2c3cc(OCC)c(OCC)cc3CCN2C(=O)CN2CCN(C)CC2)cc1OCC (stereo unspecified)
[1]
  double positive events: 61.7%
  vesicle binding response: 160% (inactive)
[2]
  inhibition: -11.3% (inactive)
[3]
  superoxide response (% of plate): 82.4% (inactive)
[4]
  aptamer binding inhibition: 0% (inactive)
[5]
  response: -8.24% (inactive)
[6]
  inhibition: 5.19% (inactive)
[7]
  response: -5.23% (inactive)
[8]
  binding (% of control): 108% (inactive)
[9]
  efflux inhibition (fraction of control): -0.04 (inactive)
[10]
  inhibition: 4% (inactive)
[11]
  differentiation response: -3.02% (inactive)

## N=C1C(c2ccccc2)=C(O)CN1CCCO
[1]
  double positive events: 58.1%
  vesicle binding response: 157% (inactive)
[2]
  inhibition: 2.3% (inactive)
[3]
  superoxide response (% of plate): 91.2% (inactive)
[4]
  aptamer binding inhibition: 3% (inactive)
[5]
  response: -12.9% (inactive)
[6]
  inhibition: -7.8% (inactive)
[7]
  response: -6.01% (inactive)
[8]
  binding (% of control): 93.8% (inactive)
[9]
  efflux inhibition (fraction of control): -0.06 (inactive)
[10]
  inhibition: 12% (inactive)
[11]
  differentiation response: -31.2% (inactive)

## COc1ccc(CCN2CCC(Nc3nc4ccccc4n3Cc3ccc(F)cc3)CC2)cc1
[1]
  double positive events: 44.8%
  vesicle binding response: 112% (inactive)
[2]
  inhibition: 16.3% (inactive)
[3]
  superoxide response (% of plate): 93.2% (inactive)
[4]
  aptamer binding inhibition: -15% (inactive)
[5]
  response: 34.8% (inactive)
[6]
  inhibition: 1.18% (inactive)
[7]
  response: 4.6% (inactive)
[8]
  binding (% of control): 138% (inactive)
[9]
  efflux inhibition (fraction of control): 0.415 (inactive)
[10]
  inhibition: -38% (inactive)
[11]
  differentiation response: 10.1% (inactive)

## CC(C)COc1ccc(Cc2cnc(N)nc2N)cc1
[1]
  double positive events: 63.9%
  vesicle binding response: 226% (inactive)
[2]
  inhibition: 3.67% (inactive)
[3]
  superoxide response (% of plate): 97.9% (inactive)
[4]
  aptamer binding inhibition: 0% (inactive)
[5]
  response: 5.88% (inactive)
[6]
  inhibition: 59.5% (active)
[7]
  response: -3.28% (inactive)
[8]
  binding (% of control): 95.5% (inactive)
[9]
  efflux inhibition (fraction of control): 0.05 (inactive)
[10]
  inhibition: 0% (inactive)
[11]
  differentiation response: 76% (active)

## O=C(Nc1c(C(=O)O)[nH]c2ccccc12)NC1CCCCC1
[1]
  double positive events: 60.3%
  vesicle binding response: 190% (inactive)
[2]
  inhibition: -17.3% (inactive)
[3]
  superoxide response (% of plate): 102% (inactive)
[4]
  aptamer binding inhibition: 4% (inactive)
[5]
  response: -18.9% (inactive)
[6]
  inhibition: 3.04% (inactive)
[7]
  response: 5.33% (inactive)
[8]
  binding (% of control): 101% (inactive)
[9]
  efflux inhibition (fraction of control): -0.13 (inactive)
[10]
  inhibition: -3% (inactive)
[11]
  differentiation response: -4% (inactive)

## C[C@H](NC(=O)OC(C)(C)C)C(=O)NCC1CCC(C(=O)O)CC1 (stereo partly specified)
[1]
  double positive events: 58%
  vesicle binding response: 166% (inactive)
[2]
  inhibition: 5.03% (inactive)
[3]
  superoxide response (% of plate): 95.3% (inactive)
[4]
  aptamer binding inhibition: 6% (inactive)
[5]
  response: -13.5% (inactive)
[6]
  inhibition: -1.54% (inactive)
[7]
  response: 1.21% (inactive)
[8]
  binding (% of control): 99.5% (inactive)
[9]
  efflux inhibition (fraction of control): -0.06 (inactive)
[10]
  inhibition: 6% (inactive)
[11]
  differentiation response: 0.8% (inactive)

## CCC12CN3CC(CC)(CN(C1)C31C(=O)N(C)c3ccc(C)cc31)C2=O (stereo unspecified)
[1]
  double positive events: 59.5%
  vesicle binding response: 181% (inactive)
[2]
  inhibition: -2.82% (inactive)
[3]
  superoxide response (% of plate): 94.6% (inactive)
[4]
  aptamer binding inhibition: -3% (inactive)
[5]
  response: -18.8% (inactive)
[6]
  inhibition: 0.32% (inactive)
[7]
  response: 4.91% (inactive)
[8]
  binding (% of control): 102% (inactive)
[9]
  efflux inhibition (fraction of control): 0 (inactive)
[10]
  inhibition: -1% (inactive)
[11]
  differentiation response: -10.9% (inactive)

## CC1/C(=C\c2ccc(Cl)cc2)C(=O)C2CC1C2(C)C (stereo unspecified)
[1]
  double positive events: 60.1%
  vesicle binding response: 168% (inactive)
[2]
  inhibition: -3.16% (inactive)
[3]
  superoxide response (% of plate): 94.9% (inactive)
[4]
  aptamer binding inhibition: 2% (inactive)
[5]
  response: -15.2% (inactive)
[6]
  inhibition: -1.54% (inactive)
[7]
  response: 0.95% (inactive)
[8]
  binding (% of control): 99.9% (inactive)
[9]
  efflux inhibition (fraction of control): 0.05 (inactive)
[10]
  inhibition: 9% (inactive)
[11]
  differentiation response: -5.6% (inactive)

## COc1ccc(/C=C2\CCc3ccccc3C2=O)c(OC)c1OC
[1]
  double positive events: 68.5%
  vesicle binding response: 262% (inactive)
[2]
  inhibition: 2.3% (inactive)
[3]
  superoxide response (% of plate): 94.8% (inactive)
[4]
  aptamer binding inhibition: 3% (inactive)
[5]
  response: -0.85% (inactive)
[6]
  inhibition: -2.94% (inactive)
[7]
  response: 5.35% (inactive)
[8]
  binding (% of control): 102% (inactive)
[9]
  efflux inhibition (fraction of control): 0.15 (inactive)
[10]
  inhibition: 5% (inactive)
[11]
  differentiation response: 31.2% (inactive)

## O=C1Nc2ccc3sc4ccccc4c3c2C1=O
[1]
  double positive events: 62%
  vesicle binding response: 162% (inactive)
[2]
  inhibition: 9.63% (inactive)
[3]
  superoxide response (% of plate): 111% (inactive)
[4]
  aptamer binding inhibition: 1% (inactive)
[5]
  response: 3.08% (inactive)
[6]
  inhibition: -0.66% (inactive)
[7]
  response: -7.6% (inactive)
[8]
  binding (% of control): 102% (inactive)
[9]
  efflux inhibition (fraction of control): -0.19 (inactive)
[10]
  inhibition: -15% (inactive)
[11]
  differentiation response: -0.18% (inactive)
